Here are results for 40 compounds from PubChem BioAssay (NCATS).

SMILES strings stand for the structures. Inconclusive results are not listed. A call without a number means that no potency is given here. A number with no mark means an inactive call. Activity calls are given as the source filed them. Calls follow the shape of the dose curve; as a rule, active = well fitted inhibition curve with a large enough effect; inconclusive = small, poorly fitted or top-dose-only effect; inactive = no such curve, though single readings can be large or run the other way. *1 amine or outer side, *2 acyl side, *3 side chain or, on linkers, in order; H or OH if unused. Where a SMILES comes first, the peptide text is derived from it. Bridges are numbered along the chain shown (N, C = ends). [ ]: non-standard residue; d: D form. The star is where a group is joined. ξ: configuration not given here. X10 = NC1=NCCC(C(N[*:1])C(=O)[*:2])N1; ΔAla(3-NHCONH2) = NC(=O)NC=C(N)C(=O)O; ξβ3hOrn = NCCCC(N)CC(=O)*; Dap = NC[CH](N)C(=O)O
Potency is read from the fitted curve at half-maximal effect.

Chain of Protein phosphatase 1D (Homo sapiens) (O15297 whole entry, looked up): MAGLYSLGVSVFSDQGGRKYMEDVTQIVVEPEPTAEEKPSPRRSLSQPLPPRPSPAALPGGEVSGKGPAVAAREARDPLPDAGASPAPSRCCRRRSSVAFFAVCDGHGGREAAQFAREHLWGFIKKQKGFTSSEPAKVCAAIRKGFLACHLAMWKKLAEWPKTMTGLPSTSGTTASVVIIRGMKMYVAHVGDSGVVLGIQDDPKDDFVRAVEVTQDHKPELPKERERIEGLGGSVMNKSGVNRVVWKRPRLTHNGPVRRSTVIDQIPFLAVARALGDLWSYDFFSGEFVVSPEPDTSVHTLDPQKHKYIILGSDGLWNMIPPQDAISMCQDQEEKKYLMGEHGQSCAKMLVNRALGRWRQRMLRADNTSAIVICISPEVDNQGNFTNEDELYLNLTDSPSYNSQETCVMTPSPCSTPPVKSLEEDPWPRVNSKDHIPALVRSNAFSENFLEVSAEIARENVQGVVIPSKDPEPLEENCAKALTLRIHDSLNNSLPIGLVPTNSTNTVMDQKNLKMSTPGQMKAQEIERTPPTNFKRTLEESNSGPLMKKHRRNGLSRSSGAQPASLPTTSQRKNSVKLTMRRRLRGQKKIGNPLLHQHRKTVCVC

In the test the target is Protein phosphatase 1D (Homo sapiens) (UniProt O15297). Put plainly: RapidFire Mass Spectrometry qHTS Assay for Modulators of WT P53-Induced Phosphatase 1 (WIP1) (AID 1347424). The note with it: WIP1 dephosphorylation of phosphopeptide, RapidFire MS; series mostly up to 63 µM. The source says:
Assay Provider (PI): Nathan Coussens Ph. D.
National Center for Advancing Translational Sciences (NCATS), Rockville, MD
National Institute of Health (NIH), Bethesda, Maryland
WT P53-Induced Phosphatase 1 (WIP1) is a member of the magnesium-dependent serine/threonine protein phosphatase (PPM) family and is induced by P53 in response to DNA damage. In several human cancers, the WIP1 protein is overexpressed, which is generally associated with a worse prognosis. Although WIP1 is an attractive therapeutic target, no potent, selective, and bioactive small-molecule modulator with favorable pharmacokinetics has been reported. Phosphatase enzymes are among the most challenging targets for small molecules because of the difficulty of achieving both modulator selectivity and bioavailability. Another major obstacle has been the availability of robust and physiologically relevant phosphatase assays that are suitable for high-throughput screening.
Here, we describe two orthogonal biochemical WIP1 activity assays that utilize phosphopeptides from native WIP1 substrates. We optimized a RapidFire MS assay to quantify the enzymatically dephosphorylated peptide reaction product in a 384-well format. Additionally, a redshifted Rhodamine-PBP fluorescence assay was optimized in a 1,536-well format to enable real-time WIP1 activity measurements through the detection of the orthogonal reaction product, Pi. We validated these two optimized assays by quantitative high-throughput screening against the National Center for Advancing Translational Sciences (NCATS) Pharmaceutical Collection and used secondary assays to confirm and evaluate inhibitors identified in the primary screen.
SEQUENCE No. (e.g., 1, 2, 3, etc.); […] (e.g., Cells, Incubation, Reagent, etc.); VALUE; DESCRIPTION
1; Reagent; 50 uL; dispensed assay buffer: 0.1% formic acid in water (10 uL : 40 uL) solution in column 1
3; Library Compounds; 63 nL; library compounds in DMSO, columns 3-24
4; Control Compounds; 63 nL; DMSO in wells I-P, columns 1-2, GSK830371 (10 uM, final) in wells A-H, column 2
5; Time; 1 hr; incubation
6; Substrate; 2 uL; VEPPL-pS-QETFS (10 uM) in assay buffer, column 2-24
7; Time; 5 min; incubation
8; Reagent; 2 uL; 0.5% formic acid in water, columns 2-24
9; Reagent; 38 uL; VEPPL-S-QETF*S in 0.1% formic acid, columns 2-24
10; Detection; mass spec; RapidFire mass spectrometry
NOTES (numbers refer to sequence above)
1, 2, 6; dispensed reagent in White Nunc 384-well PP microplates (264573); assay buffer: 50 mM Tris-HCl pH 7.5, 30 mM MgCl2, 1 mM TCEP, 0.1 mM EGTA, 75 ug/mL BSA.
2, 6, 8, 9; Dispensed with BioRaptr (Beckman Coulter)
2, 6, 9; Final concentrations: 10 nM WIP1; 2 uM VEPPL-pS-QETFS; 1 uM VEFFL-S-QETF*S
3 & 4; Kalypsys Pintool transfer (Wako USA), Tip wash sequence: water, DMSO, methanol, 20 sec vacuum dry.
5 & 7; incubation at room temperature
10; RapidFire mass spectrometry read using the Agilent RapidFire 360 (Clausse, 2019)
Clausse V, et al. Physiologically relevant orthogonal assay for the discovery of small-molecule modulators of WIP1 […] in high-throughput screens. J Biol Chem. 2019, 294(46): 17654-17668. doi:10.1074/jbc.RA119.010201
A general note: In qHTS, concentration-response curves come from the screen itself.
As to `CCCC(=O)O[C@]1(C(=O)CC)CC[C@H]2[C@@H]3CCC4=CC(=O)CC[C@]4(C)[C@H]3[C@@H](O)C[C@@]21C`, the Potency entry is “inactive”.

As for `O=C(O)/C=C(\CC(=O)O)C(=O)O`, the Potency entry is “inactive”.

For the compound `N[C@@H](Cc1cc(I)c(O)c(I)c1)C(=O)O`, the Potency is 20 µM (active).

For `O=C(O)CCCC[P+](c1ccccc1)(c1ccccc1)c1ccccc1`, the Potency result was “inactive”.

As to `C[C@H](N)C(=O)N[C@@H](C)C(=O)NC1[C@H]2CN(c3nc4c(cc3F)c(=O)c(C(=O)O)cn4-c3ccc(F)cc3F)C[C@@H]12` (stereo not given in full), the Potency entry is “inactive”.

As to `CCCc1ncc(C(=O)O)s1`, the Potency entry is “inactive”.

Turning to `CC(C(O)c1ccccc1)N(C)CCOC(c1ccccc1)c1ccccc1` (stereo not given), the Potency result is “inactive”.

On to `CCCC(=O)Nc1ccc(O)c(C(C)=O)c1`, for which the Potency result is “inactive”.

In the case of `Oc1ccc(CCNCCCCCCNCCc2ccccc2)cc1O`, the Potency result was “inactive”.

As to `Cc1ccccc1C(=O)N1CC/C(=N\OS(=O)(=O)O)c2ccc(Cl)cc21`, the Potency entry was “inactive”.

With `Clc1ccc2c(c1)Nc1ccccc1S2`, the Potency result was “inactive”.

Take `Cc1nc(C2CCCCC2)c(-c2ccc(S(N)(=O)=O)c(F)c2)o1`: the Potency entry is “inactive”.

For the compound `O=C(NO)c1ccccc1`, the Potency entry was “inactive”.

Take `Cc1nc([N+](=O)[O-])cn1-c1ccc([N+](=O)[O-])cc1`: the Potency result was “inactive”.

Regarding `C=CC[N+]1([C@H]2C[C@H]3[C@@H]4CC[C@H]5C[C@H](OC(C)=O)[C@@H](N6CCCCC6)C[C@]5(C)[C@H]4CC[C@]3(C)[C@H]2OC(=O)CC)CCCCC1`, the Potency result is “inactive”.

Consider `Cc1ccc(CCn2c3c(c4cc(Cl)ccc42)CN(C)CC3)cn1`, for which the Potency result was “inactive”.

For `CC1(C)O[C@@H]2C[C@H]3[C@@H]4CCC5=CC(=O)C=C[C@]5(C)[C@@]4(F)[C@@H](O)C[C@]3(C)[C@]2(C(=O)CO)O1`, the Potency entry is “inactive”.

Turning to `Nc1ccc(C(=O)OCC(O)CO)cc1` (stereo not given), the Potency result is “inactive”.

On to `COc1ccc2c(c1)CCCC2=O`, for which the Potency result was “inactive”.

For the compound `CN1CCN(N)CC1`, the Potency result was “inactive”.

Consider `O=C(CCCCC(=O)Nc1c(I)cc(I)c(C(=O)O)c1I)Nc1c(I)cc(I)c(C(=O)O)c1I`, for which the Potency result was “inactive”.

For `C/C(=N/NC(=O)c1ccncc1)C(=O)O`, the Potency result is “inactive”.

`O=C1NC(c2ccccc2)(c2ccccc2)C(=O)N1COP(=O)(O)O`: the Potency result is “inactive”.

For `CC(NCCC(c1ccccc1)c1ccccc1)c1ccccc1` (stereo not given), the Potency entry was “inactive”.

Take `Cc1cccc(N(C)C(=S)Oc2ccc3c(c2)CCC3)c1`: the Potency result was “inactive”.

As to `Cc1ccc(C(=O)C(=O)O)cc1C`, the Potency result was “inactive”.

Consider `Nc1ccc(O)cc1`, for which the Potency result is “inactive”.

For the compound `Cc1ccc(C(=O)Oc2ccc(C(O)CNC(C)(C)C)cc2OC(=O)c2ccc(C)cc2)cc1` (stereo not given), the Potency result is “inactive”.

In the case of `NS(=O)(=O)c1cc2c(cc1Cl)CN(C1CCCCC1)C2=O`, the Potency entry is “inactive”.

For the compound `Cc1onc(-c2c(Cl)cccc2Cl)c1C(=O)Cl`, the Potency entry is “inactive”.

`C[C@H]1C[C@H]2[C@@H]3CCC4=CC(=O)C=C[C@]4(C)[C@H]3C(=O)C[C@]2(C)[C@@]1(O)C(=O)CO`: the Potency entry was “inactive”.

Regarding `NCCCC(N)CC(=O)NCC1NC(=O)C(CO)NC(=O)C(N)CNC(=O)C(C2CCN=C(N)N2)NC(=O)C(=CNC(N)=O)NC1=O` (stereo not drawn) (H-[Dap]S[Dap](ξβ3hOrn)[ΔAla(3-NHCONH2)][X10]; lactam 1-C; configuration not given here), the activity change, negative = inhibition was 2.35% [at 0.505 µM].

Consider `Nc1c(NC/C=C\COc2cc(CN3CCCCC3)ccn2)c(=O)c1=O`, for which the Potency result is “inactive”.

As for `C/C(=C1\CCOC(=O)S1)N(C=O)Cc1cnc(C)nc1N`, the Potency result was “inactive”.

Regarding `CCCCCCn1c(=O)c2c(ncn2C)n(C)c1=O`, the Potency result is “inactive”.

In the case of `CN1Cc2cc(C(=O)N3CCC(C4CCNCC4)CC3)ccc2NC(CC(=O)O)C1=O` (stereo not given), the Potency result was “inactive”.

Take `Nc1c[n+](N2CCOCC2)no1`: the Potency entry was “inactive”.

With `CCOC(=O)N1CCC(Nc2ccc(Cl)cc2N)CC1`, the Potency entry was “inactive”.

Consider `CC(COc1ccccc1)NN` (stereo not given), for which the Potency result was “inactive”.

With `CC(=O)Nc1ccc(S(=O)(=O)Nc2cc(C)on2)cc1`, the Potency result was “inactive”.
